The results in this text go back to PubChem BioAssay (NCI).

Assay in all cases: NCI-60 one-dose screen, 48 h (100 = growth as untreated, 0 = no growth, -100 = all killed)
What all share (conditions): 10 µM unless noted

The subject of experiment [1] is SK-MEL-2 melanoma.
Experiment [2] deals with EKVX NSCLC.
Experiment [3] relates to UO-31 renal.
For experiment [4], the system named is TK-10 renal.
Experiment [5] concerns ACHN renal.
Experiment [6] concerns CAKI-1 renal.
The test system of experiment [7] is A498 renal.
Experiment [8] has as its system CCRF-CEM leukemia.
Experiment [9] concerns MOLT-4 leukemia.
Experiment [10] concerns SR leukemia.
Experiment [11] has as its system RPMI-8226 leukemia.
The subject of experiment [12] is OVCAR-8 ovarian.
Experiment [13] deals with OVCAR-5 ovarian.
The test system of experiment [14] is OVCAR-4 ovarian.
Experiment [15] relates to SK-OV-3 ovarian.
The test system of experiment [16] is IGROV1 ovarian.
In experiment [17] the test system is HS 578T breast.
Experiment [18] relates to OVCAR-3 ovarian.
For experiment [19], the system named is NCI/ADR-RES ovarian.
Experiment [20] relates to SN12C renal.

Compounds without any hit were thinned out: in the full panel of roughly 83,000, 20% have a hit.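 Single-dose data. Exposure time 48 hours. Values below 10 considered active.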 A number with no mark means an inactive call. Activity calls are given as the source filed them.

As to `O=C1/C(=C/c2ccccc2)SC(=Nc2ccccc2)N1Nc1ccccc1`, the growth in experiment [1] is -25.2% (active); in [2] it was 18.9%; in experiment [3] it was 14.8%; in experiment [4], 31.4%; in experiment [5], 10%; in experiment [6], 17.1%. Besides, the growth was -33.1% (active) in experiment [7]; 6.81% (active) in [8]; -1.49% (active) in experiment [9]; -20.1% (active) in [10]; -37.4% (active) in [11]; 24.5% in [12]. Moreover, the growth in experiment [13] is 22.3%; in [14] it was 8.26% (active); in experiment [15] it was 10.5%; in [16] it was 22.7%; in experiment [17] it was 35.1%.
For the compound `CCN(CC)c1ccc(/C=C2/NC(=O)NC2=O)cc1`, the growth in experiment [1] was 8.13% (active); in experiment [2] it was 1.53% (active); in experiment [3], 53.5%; in experiment [4], 49.5%; in experiment [5], 71.4%; in experiment [6], 39%. Moreover, the growth is 23.8% in [7]; 74.1% in experiment [11]; 79.9% in experiment [12]; 33.2% in experiment [13]; 77% in experiment [14]; 33.7% in experiment [15]. In addition, the growth in experiment [16] was 46.7%; in [18] it was 19.3%; in [17] it was -2.99% (active); in [19], -31.9% (active).
As to `COCc1nc(NS(=O)(=O)c2ccc(N)cc2)nc(C)c1Br`, the growth in experiment [1] is 96.6%; in experiment [2] it was 95.9%; in experiment [3], 95.4%; in [4] it was 93.1%; in experiment [5], 102%; in experiment [6], 102%. Also, the growth in [7] was 118%; in experiment [8] it was 103%; in experiment [9], 103%; in [10], 89.3%; in [11], 106%; in experiment [12], 110%. Also, the growth is 106% in experiment [13]; 123% in experiment [14]; 96.9% in experiment [15]; 103% in experiment [16]; 112% in experiment [18]; 112% in experiment [17].
On to `CCOC(=O)c1ccc(NC(=O)CSC(N)=O)cc1`, for which the growth is 98.6% in experiment [1]; 128% in experiment [2]; 56.6% in experiment [3]; 113% in experiment [4]; 102% in experiment [5]; 108% in experiment [6]. Besides, the growth in [7] was 111%; in [8] it was 103%; in experiment [9], 84.6%; in experiment [10] it was 96.8%; in experiment [11], 87.3%; in [12], 100%. Moreover, the growth is 99.1% in experiment [13]; 122% in experiment [14]; 128% in experiment [15]; 92% in experiment [16]; 109% in experiment [18]; 105% in experiment [17]. Besides, in experiment [19], the growth was 99.3%.
`Cn1cnc([N+](=O)[O-])c1S(=O)(=O)Oc1ccccc1`: the growth is 98.2% in experiment [1]; 103% in experiment [2]; 75.1% in experiment [3]; 101% in [4]; 17.1% in experiment [5]; 62.9% in experiment [6]. Besides, the growth in experiment [7] is 108%; in experiment [8] it was 6.29% (active); in experiment [9], 76.5%; in experiment [10] it was 56.1%; in [12], 100%; in [13] it was 103%. The growth in experiment [14] was 112%; in experiment [15], 101%; in experiment [16], 85.7%; in experiment [18], 1.83% (active); in [17] it was 105%; in experiment [19] it was 92%.
Consider `COc1cc(Cl)cc(-c2nn(C(=O)NCCN3CCOCC3)cc2-c2ccncc2)c1`, for which the growth in experiment [1] is 78.3%; in experiment [2] it was 93.4%; in experiment [20], 75.3%; in experiment [4], 78%; in [5], 65.6%; in experiment [6], 73.3%. Further, the growth in experiment [7] is 65.7%; in [9], 74.2%; in experiment [10] it was 29.8%; in experiment [12] it was 72.9%; in experiment [13], 99.5%; in [14] it was 102%. For the same compound, the growth is 48.7% in experiment [15]; 61.5% in experiment [16]; 20.3% in experiment [18]; 97% in experiment [17]; 60.9% in [19].
In the case of `O=C(Nc1ccccc1)c1cc2ccccc2s1`, the growth is 72.2% in experiment [1]; 85.5% in experiment [2]; 71.2% in experiment [3]; 98.7% in experiment [4]; 94.2% in experiment [5]; 78.8% in experiment [6]. The growth in experiment [7] was 91.7%; in experiment [8], 44.3%; in [9], 83.3%; in experiment [10], 82.1%; in [12], 96.9%; in [13], 81.7%. Further, the growth in experiment [14] is 60%; in experiment [15], 99.4%; in experiment [16], 87.3%; in experiment [17], 98.5%; in experiment [19], 94.4%.
Take `COc1ccc(/C=C/c2nc(NCCCN(C)C)c3ccccc3n2)cc1`: the growth in [1] is -50.9% (active); in experiment [2], 64.3%; in experiment [3], 81.9%; in experiment [4], 89.3%; in experiment [5] it was 122%; in experiment [6], 87.7%. Besides, the growth in experiment [7] was 93.6%; in [8] it was -44.9% (active); in experiment [9] it was -46% (active); in [11] it was 0.379% (active); in experiment [12], 79.8%; in experiment [13], 76.9%. Besides, the growth is 62.9% in experiment [14]; 121% in [15]; 49.9% in experiment [16]; 79.4% in [18]; 90.5% in experiment [17]; 87.9% in experiment [19].
